Here are results for 23 molecules from PubChem BioAssay (Tox21).

The nature of assay [1]: qHTS assay to identify small molecule antagonists of the glucocorticoid receptor (GR) signaling pathway - cell viability counter screen (AID 720693). Also: nearly all actives have a fitted effect of over 55% in size. Also: potency is read from the fitted curve at half-maximal effect. On the technique in general: Quantitative high-throughput screening tests each substance at several concentrations.
Assay [2] can be described thus: qHTS assay for identifying genotoxic compounds that show differential cytotoxicity against isogenic chicken DT40 cell lines with known DNA damage response pathways - wild type cell line (AID 743012). Also: nearly all actives have a fitted effect of over 60% in size. Also: potency is read from the fitted curve at half-maximal effect. In short, it runs like this:
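Cytotoxicity in repair-proficient parental chicken DT40 cells serves as the comparator for Rad54/Ku70- and Rev3-deficient lines. Cells were exposed to compounds for 40 h at 37 C/5% CO2, and ATP-based luminescence (CellTiter-Glo) measured viability.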

The nature of assay [3]: qHTS assay for identifying genotoxic compounds that show differential cytotoxicity against isogenic chicken DT40 cell lines with known DNA damage response pathways - Rev3 mutant cell line (AID 743014). Also: nearly all actives have a fitted effect of over 55% in size. Also: potency is read from the fitted curve at half-maximal effect.
A short description of assay [4]: qHTS assay for identifying genotoxic compounds that show differential cytotoxicity against isogenic chicken DT40 cell lines with known DNA damage response pathways - Rad54/Ku70 mutant cell line (AID 743015). Also: nearly all actives have a fitted effect of over 60% in size. Also: potency is read from the fitted curve at half-maximal effect.
Assay [5] can be described thus: qHTS assay to identify small molecule antagonists of the androgen receptor (AR) signaling pathway using the MDA cell line - cell viability counter screen (AID 743041; also: nearly all actives have a fitted effect of over 45% in size; also: potency is read from the fitted curve at half-maximal effect). In short, it runs like this: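 qHTS viability read-out; MDA-kb2 AR-luc; R1881-stimulated; 16 h exposure at 37C, 0% CO2; CellTiter-Fluor, 30 min; fluorescence intensity.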
Assay [6] addresses Androgen receptor (Homo sapiens) (UniProt P10275). Put plainly: qHTS assay to identify small molecule antagonists of the androgen receptor (AR) signaling pathway using the MDA cell line (AID 743042; also: nearly all actives have a fitted effect of over 55% in size; also: potency is read from the fitted curve at half-maximal effect). In short, it runs like this: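 MDA-kb2 cells (human breast carcinoma, stably carrying an MMTV-luciferase reporter responsive to AR and GR) were plated at 3,000 cells/well and preincubated 5 hr at 37C, then given compound plus R1881 agonist for 16 h. ONE-Glo luminescence was read.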

A short description of assay [7]: qHTS assay to identify small molecule antagonists of the androgen receptor (AR) signaling pathway - cell viability counter screen (AID 743033; also: nearly all actives have a fitted effect of over 45% in size).
The target in assay [8] is Androgen receptor (Homo sapiens) (UniProt P10275). The assay can be described thus: qHTS assay to identify small molecule agonists of the androgen receptor (AR) signaling pathway (AID 743036; active = well fitted activation curve with a large enough effect in the signal ratio in the repeat runs, with a control signal flat, not every such curve was filed as active; the % refers to the signal ratio). In short, it runs like this: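 Fluorescence from a beta-lactamase FRET substrate served as read-out in AR-UAS-bla GripTite HEK293 cells. Cells were treated with DMSO-dissolved compounds for 16 h at 37C, then with LiveBLAzer B/G substrate for 2 h at room temperature.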
Chain of Androgen receptor (Homo sapiens) (P10275 whole entry, looked up): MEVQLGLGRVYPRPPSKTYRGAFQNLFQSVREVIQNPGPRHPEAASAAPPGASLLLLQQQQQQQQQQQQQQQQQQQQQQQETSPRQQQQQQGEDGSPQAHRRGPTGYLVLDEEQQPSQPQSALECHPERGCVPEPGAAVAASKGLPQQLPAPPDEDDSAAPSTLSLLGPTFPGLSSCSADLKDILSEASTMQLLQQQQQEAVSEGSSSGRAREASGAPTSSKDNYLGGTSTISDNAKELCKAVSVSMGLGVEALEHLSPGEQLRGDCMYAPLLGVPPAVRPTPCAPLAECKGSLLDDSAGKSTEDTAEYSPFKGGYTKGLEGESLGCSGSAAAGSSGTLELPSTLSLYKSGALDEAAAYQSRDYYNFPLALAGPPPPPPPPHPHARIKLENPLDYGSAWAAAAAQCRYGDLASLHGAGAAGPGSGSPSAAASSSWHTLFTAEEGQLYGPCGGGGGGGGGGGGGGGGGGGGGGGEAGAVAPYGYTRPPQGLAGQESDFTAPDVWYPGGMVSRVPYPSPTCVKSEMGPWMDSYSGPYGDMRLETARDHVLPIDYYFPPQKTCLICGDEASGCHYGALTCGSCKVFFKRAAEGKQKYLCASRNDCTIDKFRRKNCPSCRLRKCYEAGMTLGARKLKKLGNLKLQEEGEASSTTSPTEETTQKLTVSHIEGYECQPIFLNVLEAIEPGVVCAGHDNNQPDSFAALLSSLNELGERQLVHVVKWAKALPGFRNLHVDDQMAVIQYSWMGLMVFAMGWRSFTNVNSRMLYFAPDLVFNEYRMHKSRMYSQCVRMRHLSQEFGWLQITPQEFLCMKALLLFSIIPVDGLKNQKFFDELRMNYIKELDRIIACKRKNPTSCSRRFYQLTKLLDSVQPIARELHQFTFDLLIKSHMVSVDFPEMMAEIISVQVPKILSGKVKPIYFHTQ

The target is the same in assay [9]. Put plainly: qHTS assay to identify small molecule antagonists of the androgen receptor (AR) signaling pathway (AID 743035; active = well fitted inhibition curve with a large enough effect in the signal ratio in the repeat runs, not every such curve was filed as active; the % refers to the signal ratio). An outline of the steps: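 Steps: seed AR-UAS-bla GripTite HEK293 cells, incubate 4 h at 37C; pin in test compound, then add agonist R1881; incubate 16 h at 37C; add LiveBLAzer B/G FRET substrate, 2 h at room temperature; read fluorescence.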

The target is the same in assay [10]. The assay can be described thus: qHTS assay to identify small molecule agonists of the androgen receptor (AR) signaling pathway using the MDA cell line (AID 743040; also: nearly all actives have a fitted effect of over 20% in size). An outline of the steps: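 Agonist activity is measured as luciferase luminescence in human MDA-kb2 cells whose MMTV reporter responds to both AR and GR. Compounds in DMSO incubate 16 h at 37C, 0% CO2, and ONE-Glo is read after 30 min.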

Inconclusive results are not listed. Activity calls are given as the source filed them. Unless noted, calls follow the shape of the dose curve; as a rule, active = well fitted curve in the direction sought with a large enough effect in the repeat runs; inconclusive = weak or mixed curves; inactive = no such curve, though single readings can be large; an effect the other way counts as inactive or inconclusive.

Turning to `CN1CC[C@H](c2c(O)cc(O)c3c(=O)cc(-c4ccccc4Cl)oc23)[C@H](O)C1`, the Potency in [1] was 0.601 µM (active); in assay [2], 0.106 µM (active); in assay [3], 0.15 µM (active); in [4], 0.15 µM (active); in [6], 0.106 µM (active). Besides, the Potency result in assay [5] is “inactive”.
As to `N[C@H](CO)C(=O)O`, the Potency entry in [1], in [2], in assay [4], in [7] and in assay [5] was “inactive” in each case.
Take `CO/N=C(\C(=O)N[C@@H]1C(=O)N2C(C(=O)O)=C(CSc3cnns3)CS[C@H]12)c1csc(N)n1`: the Potency result in assay [1], in assay [2], in assay [4], in [7], in [8] and in [5] was “inactive” in each case. Also, the Potency result in assay [6] was “inactive”.
As for `O=C(O)c1ccc(NC2OC[C@@H](O)[C@H](O)[C@H]2O)cc1` (stereo partly specified), the Potency result in assay [1], in assay [2], in assay [4], in [7] and in assay [5] was “inactive” in each case.
In the case of `C[C@]12O[C@H](C[C@]1(O)CO)n1c3ccccc3c3c4c(c5c6ccccc6n2c5c31)CNC4=O`, the Potency in [1] is 3.01 µM (active); in [2], 0.237 µM (active); in [3], 0.376 µM (active); in assay [4], 0.376 µM (active); in assay [5], 11.9 µM (active); in assay [6], 2.98 µM (active).
Consider `Oc1ccc(Cl)cc1C1CCCC1`, for which the Potency result in assay [1] and in assay [5] was “inactive” throughout. In addition, the Potency is 48.6 µM (active) in [2], 15.4 µM (active) in [3] and 27.3 µM (active) in assay [4].
`NC(=O)c1cc[n+](CC2=C(C(=O)O)N3C(=O)[C@@H](NC(=O)C(c4ccccc4)S(=O)(=O)[O-])[C@H]3SC2)cc1` (stereo partly specified): the Potency result in assay [1], in assay [2], in assay [3], in [9], in assay [5] and in [6] was “inactive” throughout.
Consider `CCCCCCCC/C=C\CCCCCCCC(=O)N(CCO)CCO`, for which the Potency in assay [1] was 48.8 µM (active); in assay [2] it was 15.3 µM (active); in assay [3] it was 17.2 µM (active); in [4], 13.6 µM (active); in assay [5], 43.1 µM (active).
With `C[C@@H]1C[C@H]2[C@@H]3C[C@H](F)C4=CC(=O)C=C[C@]4(C)[C@@]3(Cl)[C@@H](O)C[C@]2(C)[C@H]1C(=O)COC(=O)C(C)(C)C`, the Potency entry in assay [1], in [2], in assay [4], in [7] and in assay [5] was “inactive” in each case.
As to `C[C@@H]1O[C@@H]1P(=O)(O)O`, the Potency result in [1], in assay [2], in assay [4], in assay [7], in assay [9] and in assay [8] was “inactive” in each case. In addition, the Potency result in [5] and in assay [6] was “inactive” in each case.
Regarding `CCC(=O)OC(OP(=O)(CCCCc1ccccc1)CC(=O)N1C[C@H](C2CCCCC2)C[C@H]1C(=O)O)C(C)C` (stereo partly specified), the Potency entry in assay [1], in assay [2], in assay [4], in [7] and in assay [5] was “inactive” in each case.
Take `CNC(=O)C[C@@H](N)C(=O)N[C@@H](C(=O)N[C@@H]1C(=O)N2[C@@H]1SC(C)(C)[C@@H]2C(=O)O)c1ccc(O)cc1`: the Potency result in assay [1], in [2], in assay [4], in [7] and in [5] was “inactive” each time.
On to `CCOc1ccc(NC(=S)Nc2ccc(OCC)cc2)cc1`, for which the Potency result in assay [1], in assay [2], in [3], in assay [7] and in assay [5] was “inactive” each time.
As for `c1ccc(-c2ccc(C(c3ccccc3)n3ccnc3)cc2)cc1` (stereo unspecified), the Potency entry in assay [1], in [7] and in assay [5] was “inactive” each time. Further, the Potency in [2] is 10.6 µM (active); in assay [4], 11.9 µM (active).
As for `CC(C)CCC[C@@H](C)[C@H]1CC[C@H]2[C@@H]3CC[C@@H]4C[C@H](O)CC[C@]4(C)[C@H]3CC[C@]12C`, the Potency entry in assay [1], in assay [2], in [4], in assay [7] and in assay [5] was “inactive” in each case.
Turning to `CC(=O)OCC(=O)[C@@]1(O)CC[C@H]2[C@@H]3C[C@H](C)C4=CC(=O)C=C[C@]4(C)[C@H]3[C@@H](O)C[C@@]21C`, the Potency entry in assay [1], in assay [2], in assay [3], in [7] and in assay [5] was “inactive” each time.
In the case of `COc1cccc2c1[C@@H]1CN(CCCCn3c(=O)[nH]c4c(sc5ncc(-c6ccccc6)nc54)c3=O)C[C@@H]1CO2`, the Potency result in [1] is “inactive”. Moreover, the Potency in assay [2] was 13.3 µM (active); in assay [3], 18.8 µM (active); in assay [4] it was 11.9 µM (active); in assay [6] it was 29.8 µM (active).
`CC[C@H]1OC(=O)C[C@@H](O)[C@H](C)[C@@H](O[C@@H]2O[C@H](C)[C@@H](O[C@H]3C[C@@](C)(O)[C@@H](O)[C@H](C)O3)[C@H](N(C)C)[C@H]2O)[C@@H](CC=O)C[C@@H](C)C(=O)/C=C/C(C)=C/[C@@H]1CO[C@@H]1O[C@H](C)[C@@H](O)[C@@H](OC)[C@H]1OC`: the Potency result in assay [1], in [2], in [3], in assay [7] and in assay [5] was “inactive” each time.
Consider `N[C@@H](Cc1cnc[nH]1)C(=O)O`, for which the Potency result in assay [1], in assay [2], in [4], in [7], in [9] and in [8] was “inactive” throughout. In addition, the Potency entry in [10], in [5] and in assay [6] was “inactive” in each case.
`COC(=O)C(CN)c1c[nH]c2ccc(OC)cc12` (stereo unspecified): the Potency result in assay [1], in assay [2], in [4], in [7] and in [5] was “inactive” each time.
Take `CN1C(=O)C[C@@H](C(=O)N[C@@H](Cc2cnc[nH]2)C(=O)N2CCC[C@H]2C(N)=O)NC1=O`: the Potency result in assay [1], in [2], in assay [3], in [4] and in assay [5] was “inactive” each time.
On to `CCN(CC)CCn1c(=O)c(Cc2ccc(OC)cc2)nc2ccccc21`, for which the Potency entry in assay [1], in assay [7], in assay [9], in assay [8], in [10] and in assay [5] was “inactive” each time. For the same molecule, the Potency entry in assay [6] is “inactive”. The Potency in assay [2] was 26.6 µM (active); in assay [3] it was 29.8 µM (active).
With `C=CC1=C(C(=O)O)N2C(=O)[C@@H](NC(=O)/C(=N/OCC(=O)O)c3csc(N)n3)[C@H]2SC1` (stereo in doubt), the Potency entry in assay [1], in [2], in assay [4], in assay [7] and in assay [5] was “inactive” each time.
